# Source: PubChem BioAssay (NCATS)
# “And” between values parts separate entries of the source, which are not always exact repeats. Equal values may be shown once. Records with an inconclusive call do not appear. Where a call stands in place of a potency, no number is given. Where a structure was tested more than once in an assay, its records may differ in their call. The source made the active and inactive calls. Unless noted, calls come from the whole dose curve; as a rule, active = well fitted inhibition curve with a large enough effect; inconclusive = small, poorly fitted or top-dose-only effect; inactive = flat fitted curve, though single readings scatter. Non-standard residues stand in square brackets, D forms with d. Residues, ends and D or L forms follow the SMILES beside them. *: point of attachment. Sta = CC(C)C[C@H](N)[C@@H](O)CC(=O)O; Isovaleryl = CC(C)CC(=O)*
# How the values were obtained:
# [1] = P-glycoprotein substrates identified in KB-8-5-11 adenocarcinoma cell line, qHTS therapeutic library screen (AID 1346987); note: nearly all actives have a fitted effect of over 65% in size; note: potency is the fitted concentration of half-maximal effect
# Summary of the method: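 Steps: plate 500 KB-8-5-11 cells/well in DMEM + 10% FCS (colchicine removed); pin compounds in dose-response; incubate 72 h, 37 degree C, 5% CO2; add CellTiter-Glo, 5 min; read luminescence.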
# [2] = Natriuretic polypeptide receptor (hNpr1) antagonism - Pilot counterscreen GloSensor control cell line (AID 1347045; calls by dose curve; note: series mostly up to about 38 µM)
# Summary of the method: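 Luminescence was read before and 20 min after adding 50 uM SNP, which stimulates soluble guanylyl cyclase. The HEK293 cells expressing the GloSensor cGMP sensor had been preloaded with 2% reagent for 2 h and treated with compound.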
# [3] = target: Atrial natriuretic peptide receptor 2 (Homo sapiens) (UniProt P20594); assay: Natriuretic polypeptide receptor (hNpr2) antagonism - Pilot subtype selectivity assay (AID 1347050; calls by dose curve)
# Summary of the method: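 HEK293 cells expressing hNpr2 and a GloSensor cGMP luciferase sensor, 1500/well, preloaded 2 h with 2% GloSensor reagent, compound 30 min, then 1 nM hNppC for 20 min. Antagonism from luminescence after versus baseline pre-read; LOPAC in 1:5 titrations.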
# [4] = target: Atrial natriuretic peptide receptor 1 (Homo sapiens) (UniProt P16066); assay: Natriuretic polypeptide receptor (hNpr1) antagonism - Pilot screen (AID 1347049; calls by dose curve;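 note: agonist-evoked cGMP luminescence read 20 min after hNppA addition; series mostly up to about 58 µM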)
# Summary of the method: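 HEK293 cells expressing hNpr1 and GloSensor cGMP luciferase, 1500/well, loaded with 2% GloSensor reagent 2 h, compound 30 min at room temperature; luminescence read before and 20 min after 0.1 nM hNppA stimulation.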
# Sequence of Atrial natriuretic peptide receptor 1 (Homo sapiens) (P16066 whole entry, looked up): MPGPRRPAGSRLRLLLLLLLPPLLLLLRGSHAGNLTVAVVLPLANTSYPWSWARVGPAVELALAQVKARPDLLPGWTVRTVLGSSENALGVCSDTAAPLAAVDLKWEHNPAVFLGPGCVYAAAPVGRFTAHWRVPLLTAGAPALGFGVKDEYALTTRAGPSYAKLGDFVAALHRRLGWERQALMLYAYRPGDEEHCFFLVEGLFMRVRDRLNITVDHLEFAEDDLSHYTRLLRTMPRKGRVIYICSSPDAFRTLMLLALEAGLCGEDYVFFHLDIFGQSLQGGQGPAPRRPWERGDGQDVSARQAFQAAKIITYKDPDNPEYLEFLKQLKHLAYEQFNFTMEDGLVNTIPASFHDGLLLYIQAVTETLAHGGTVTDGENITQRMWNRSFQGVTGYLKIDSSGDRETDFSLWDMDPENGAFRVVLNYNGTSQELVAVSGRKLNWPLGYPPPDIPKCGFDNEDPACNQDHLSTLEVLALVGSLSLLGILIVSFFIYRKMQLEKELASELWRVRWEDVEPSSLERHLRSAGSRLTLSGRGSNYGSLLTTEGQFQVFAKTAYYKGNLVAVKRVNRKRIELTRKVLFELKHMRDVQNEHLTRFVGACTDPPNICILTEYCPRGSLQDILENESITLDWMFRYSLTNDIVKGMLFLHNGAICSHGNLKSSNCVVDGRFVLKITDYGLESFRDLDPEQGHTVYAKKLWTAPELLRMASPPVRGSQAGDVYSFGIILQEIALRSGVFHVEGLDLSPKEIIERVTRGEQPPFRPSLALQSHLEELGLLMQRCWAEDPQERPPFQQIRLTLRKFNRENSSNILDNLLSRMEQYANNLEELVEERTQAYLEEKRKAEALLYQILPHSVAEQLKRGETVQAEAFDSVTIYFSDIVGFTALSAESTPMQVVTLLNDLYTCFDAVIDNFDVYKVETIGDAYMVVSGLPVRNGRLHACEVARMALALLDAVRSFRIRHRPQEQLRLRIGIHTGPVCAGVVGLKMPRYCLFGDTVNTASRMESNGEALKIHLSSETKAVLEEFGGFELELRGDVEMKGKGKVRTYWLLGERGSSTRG
# Sequence of Atrial natriuretic peptide receptor 2 (Homo sapiens) (P20594 whole entry, looked up): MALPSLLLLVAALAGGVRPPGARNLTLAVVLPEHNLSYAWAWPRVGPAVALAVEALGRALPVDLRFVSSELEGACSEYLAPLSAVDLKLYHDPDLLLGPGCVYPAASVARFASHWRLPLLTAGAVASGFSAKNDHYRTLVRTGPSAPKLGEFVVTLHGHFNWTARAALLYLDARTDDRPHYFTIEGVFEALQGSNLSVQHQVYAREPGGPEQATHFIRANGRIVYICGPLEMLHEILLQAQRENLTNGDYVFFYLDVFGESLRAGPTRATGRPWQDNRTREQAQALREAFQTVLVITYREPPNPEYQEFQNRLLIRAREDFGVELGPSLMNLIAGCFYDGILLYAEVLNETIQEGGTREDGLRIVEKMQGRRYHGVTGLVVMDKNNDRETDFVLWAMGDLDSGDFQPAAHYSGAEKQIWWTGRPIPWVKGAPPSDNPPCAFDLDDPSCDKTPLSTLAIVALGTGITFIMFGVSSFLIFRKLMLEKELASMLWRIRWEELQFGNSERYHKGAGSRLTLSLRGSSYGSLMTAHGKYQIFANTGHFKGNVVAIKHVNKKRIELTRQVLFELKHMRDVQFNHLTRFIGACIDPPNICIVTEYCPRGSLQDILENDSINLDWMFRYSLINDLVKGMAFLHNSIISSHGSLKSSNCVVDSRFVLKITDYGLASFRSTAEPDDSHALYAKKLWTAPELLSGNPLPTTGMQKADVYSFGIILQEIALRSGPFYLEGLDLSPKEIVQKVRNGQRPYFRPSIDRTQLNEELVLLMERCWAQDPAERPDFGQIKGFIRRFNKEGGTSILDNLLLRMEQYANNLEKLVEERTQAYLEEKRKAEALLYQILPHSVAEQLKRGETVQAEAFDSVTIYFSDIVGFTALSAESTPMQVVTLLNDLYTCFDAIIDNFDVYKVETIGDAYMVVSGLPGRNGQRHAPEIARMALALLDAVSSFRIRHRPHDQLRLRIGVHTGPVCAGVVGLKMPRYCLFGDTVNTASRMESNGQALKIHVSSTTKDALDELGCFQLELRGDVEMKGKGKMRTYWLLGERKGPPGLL
smiles,measurement,setting,value
Clc1ccc(C(Cn2ccnc2)OCc2ccsc2Cl)c(Cl)c1 (stereo not given),Potency,[1],18.4 µM (active)
Cc1ccc(C)c(OCCCC(C)(C)C(=O)O)c1,Potency,[1],inactive
CC(=O)Nc1ccc(O)cc1,Potency,[1],inactive
COC(=O)C1=C(C)NC(C)=C(C(=O)OC(C)C)C1c1cccc2nonc12 (stereo not given),Potency,[1],inactive
CC1(C)CCC(C)(C)c2cc(NC(=O)c3ccc(C(=O)O)cc3)ccc21,Potency,[1],inactive
CC1=C(C)C(=O)C(C(CCCCCC(=O)O)c2ccccc2)=C(C)C1=O (stereo not given),Potency,[1],inactive
Cc1ccc(S(=O)(=O)NC(=O)NN2CC3CCCC3C2)cc1 (stereo not given),Potency,[1],inactive
N=C(N)c1ccc2cc(OC(=O)c3ccc(N=C(N)N)cc3)ccc2c1,Potency,[1],inactive
COC(=O)N[C@H](C(=O)N[C@@H](Cc1ccccc1)[C@@H](O)CN(Cc1ccc(-c2ccccn2)cc1)NC(=O)[C@@H](NC(=O)OC)C(C)(C)C)C(C)(C)C,Potency,[1],inactive
Nc1ccc(S(N)(=O)=O)cc1,Potency,[1],inactive
O=Nc1c(-c2c(O)[nH]c3cc(Br)ccc23)[nH]c2ccccc12,Potency,[1],9.35 µM (active)
CCCS(=O)c1ccc2nc(NC(=O)OC)[nH]c2c1 (stereo not given),Potency,[1],20.9 µM (active) and 13 µM (active)
NC(=O)Cc1cccc(C(=O)c2ccccc2)c1N,Potency,[1],inactive
COc1c(O)cc2c(c1O)[C@@H]1O[C@H](CO)[C@@H](O)[C@H](O)[C@H]1OC2=O,Potency,[1],inactive
COc1ccc(C2(C#N)CCC(C(=O)O)CC2)cc1OC1CCCC1 (stereo not given),Potency,[1],inactive
CC(C)(S)[C@@H](N)C(=O)O,Potency,[1],inactive
CS(=O)(=O)OCCCCOS(C)(=O)=O,Potency,[1],inactive
CCCCc1ccc2nc(NC(=O)OC)[nH]c2c1,Potency,[1],11.8 nM (active) and 111 nM (active)
N=C(N=C(N)N)N1CCOCC1,Potency,[1],inactive
O=c1oc2cc(O)ccc2s1,Potency,[1],inactive
COc1cc(OC)c(C(=O)CCCN2CCCC2)c(OC)c1,Potency,[1],inactive
CCC[C@@H]1C[C@@H](C(=O)N[C@@H]([C@H]2O[C@H](SC)[C@H](O)[C@@H](O)[C@H]2O)[C@@H](C)O)N(C)C1,Potency,[1],inactive
O=P(O)(O)C(O)(Cn1ccnc1)P(=O)(O)O,Potency,[1],inactive
CC1(C)NC(=O)N(c2ccc([N+](=O)[O-])c(C(F)(F)F)c2)C1=O,Potency,[1],13 µM (active) and inactive
same,Potency,[2],inactive
same,Potency,[3],inactive
CN(C)CCCC1(c2ccc(F)cc2)OCc2cc(C#N)ccc21 (stereo not given),Potency,[1],inactive
same,Potency,[2],inactive
same,Potency,[4],inactive
same,Potency,[3],inactive
O=C(O)c1cccnc1Nc1cccc(C(F)(F)F)c1,Potency,[1],inactive
same,Potency,[4],inactive
same,Potency,[3],inactive
CC(=O)NC[C@H]1CN(c2ccc(N3CCOCC3)c(F)c2)C(=O)O1,Potency,[1],inactive
COc1ccccc1N1CCN(CCN(C(=O)C2CCCCC2)c2ccccn2)CC1,Potency,[1],inactive
same,Potency,[2],inactive
same,Potency,[4],inactive
same,Potency,[3],inactive
O=c1cc(N2CCOCC2)oc2c(-c3ccccc3)cccc12,Potency,[1],5.9 µM (active) and 20 µM (active)
same,Potency,[2],inactive
same,Potency,[4],inactive
same,Potency,[3],inactive
O=C(c1ccccc1)c1ccc2n1CCC2C(=O)O (stereo not given),Potency,[1],inactive
same,Potency,[2],inactive
same,Potency,[4],inactive
same,Potency,[3],inactive
C=C(c1ccc(C(=O)O)cc1)c1cc2c(cc1C)C(C)(C)CCC2(C)C,Potency,[1],inactive
NCCCCNCCCN,Potency,[1],inactive
same,Potency,[2],inactive
same,Potency,[4],inactive
same,Potency,[3],inactive
Nc1nc(OCc2ccccc2)c2[nH]cnc2n1,Potency,[1],inactive
same,Potency,[2],inactive
same,Potency,[4],inactive
same,Potency,[3],inactive
CN1C(C(=O)Nc2ccccn2)=C(O)c2sccc2S1(=O)=O,Potency,[1],inactive
COc1cc2nc(N3CCN(C(=O)C4CCCO4)CC3)nc(N)c2cc1OC (stereo not given),Potency,[1],inactive
same,Potency,[2],inactive
same,Potency,[4],inactive
same,Potency,[3],inactive
CC(C)CC(=O)N[C@H](C(=O)N[C@H](C(=O)N[C@@H](CC(C)C)[C@@H](O)CC(=O)N[C@@H](C)C(=O)N[C@@H](CC(C)C)[C@@H](O)CC(=O)O)C(C)C)C(C)C (Isovaleryl-VV[Sta]A[Sta]-OH),Potency,[1],inactive
COc1cc2c(cc1OC)C1CC(=O)C(CC(C)C)CN1CC2 (stereo not given),Potency,[1],inactive
same,Potency,[2],inactive
same,Potency,[4],inactive
same,Potency,[3],inactive
